# ± gives the standard deviation.
# How the values were obtained:
# Test in all cases: peptide microarray binding signal (635 nm), min-max normalized on array (fraction of array maximum); higher = stronger binding
# [1] = biological target: T1, HaloTag-ATRX ADD domain (163-292)
# T1 chain: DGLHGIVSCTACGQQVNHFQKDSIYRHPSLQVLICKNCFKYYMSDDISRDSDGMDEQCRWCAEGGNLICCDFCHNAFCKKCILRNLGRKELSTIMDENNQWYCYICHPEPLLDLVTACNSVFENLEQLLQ
# Procedure, shortened: (§1)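 Binding signal is the mean intensity of triplicate spots, min-max scaled within each library. Histone 13-mer peptide–cellulose conjugates were spotted in triplicate on nitrocellulose with a Cy3 tracer and blocked overnight at 4°C. Probing lasted 1 h at 4°C, either with biotin-labelled HaloTag reader fusions (10 nM to 1 μM) and streptavidin-Alexa Fluor 647 or with rabbit histone antibodies (1:10,000 to 1:2,000) and anti-rabbit Alexa 647. An Axon GenePix 4000B read signal at 635 nm and misprints at 532 nm.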
# [2] = biological target: HaloTag-ING2 PHD (mouse Ing2 200-280)
# Procedure, shortened: as §1
# [3] = biological target: anti-H3K4me3 antibody ab8580
# Procedure, shortened: as §1
# [4] = biological target: anti-H3K9me3 antibody ab8898
# Procedure, shortened: as §1
# [5] = peptide region: H4 53-65, peptide modifications: H4K59me1, binder concentration: 1:2,000 dilution
# [6] = peptide region: H4 53-65, peptide modifications: H4K59me1, binder concentration: 1:10,000 dilution
# [7] = peptide region: H4 38-50, peptide modifications: H4K44me3 H4R45me2s, binder concentration: 1:2,000 dilution
# [8] = peptide region: H4 38-50, peptide modifications: H4K44me3 H4R45me2s, binder concentration: 1:10,000 dilution
# [9] = peptide region: H4 38-50, peptide modifications: H4R45me2s, binder concentration: 1:2,000 dilution
# [10] = peptide region: H4 38-50, peptide modifications: H4R45me2s, binder concentration: 1:10,000 dilution
# [11] = peptide region: H4 38-50, peptide modifications: H4R45me2a, binder concentration: 1:2,000 dilution
# [12] = peptide region: H4 38-50, peptide modifications: H4R45me2a, binder concentration: 1:10,000 dilution
# [13] = peptide region: H4 53-65, binder concentration: 1:2,000 dilution
# [14] = peptide region: H4 53-65, binder concentration: 1:10,000 dilution
# [15] = peptide region: H4 38-50, peptide modifications: H4K44me3 H4R45me2a, binder concentration: 1:2,000 dilution
# [16] = peptide region: H4 38-50, peptide modifications: H4K44me3 H4R45me2a, binder concentration: 1:10,000 dilution
# [17] = peptide region: H4 53-65, peptide modifications: H4K59ac, binder concentration: 1:2,000 dilution
# [18] = peptide region: H4 53-65, peptide modifications: H4K59ac, binder concentration: 1:10,000 dilution
# [19] = peptide region: H4 53-65, peptide modifications: H4K59me2, binder concentration: 1:2,000 dilution
# [20] = peptide region: H4 53-65, peptide modifications: H4K59me2, binder concentration: 1:10,000 dilution
# [21] = peptide region: H4 38-50, peptide modifications: H4R45me1, binder concentration: 1:2,000 dilution
# [22] = peptide region: H4 38-50, peptide modifications: H4R45me1, binder concentration: 1:10,000 dilution
# [23] = peptide region: H4 38-50, peptide modifications: H4R45cit, binder concentration: 1:2,000 dilution
# [24] = peptide region: H4 38-50, peptide modifications: H4R45cit, binder concentration: 1:10,000 dilution
binder,measurement,setting,value
ETRGVLKVFLENV [H4 53-65 E T R G V L Kme V F L E N V],peptide microarray binding signal,"[1]; peptide region: H4 53-65, peptide modifications: H4K59me1, binder concentration: 50 nM",0.00605 ± 0.00068
same,peptide microarray binding signal,"[1]; peptide region: H4 53-65, peptide modifications: H4K59me1, binder concentration: 500 nM",0.00795 ± 0.00042
same,peptide microarray binding signal,"[2]; peptide region: H4 53-65, peptide modifications: H4K59me1, binder concentration: 10 nM",0.00847 ± 0.001
same,peptide microarray binding signal,"[2]; peptide region: H4 53-65, peptide modifications: H4K59me1, binder concentration: 100 nM",0.0164 ± 0.0049
same,peptide microarray binding signal,[3]; [5],0.00213 ± 0.00025
same,peptide microarray binding signal,[3]; [6],0.00314 ± 0.00021
same,peptide microarray binding signal,[4]; [5],0.00166 ± 0.00016
same,peptide microarray binding signal,[4]; [6],0.00231 ± 8.4e-05
ARRGGVKRISGLI [H4 38-50 A R R G G V Kme3 Rme2s I S G L I],peptide microarray binding signal,"[1]; peptide region: H4 38-50, peptide modifications: H4K44me3 H4R45me2s, binder concentration: 50 nM",0.00533 ± 8.8e-05
same,peptide microarray binding signal,"[1]; peptide region: H4 38-50, peptide modifications: H4K44me3 H4R45me2s, binder concentration: 500 nM",0.0131 ± 0.0006
same,peptide microarray binding signal,"[2]; peptide region: H4 38-50, peptide modifications: H4K44me3 H4R45me2s, binder concentration: 10 nM",0.0355 ± 0.0027
same,peptide microarray binding signal,"[2]; peptide region: H4 38-50, peptide modifications: H4K44me3 H4R45me2s, binder concentration: 100 nM",0.0541 ± 0.0061
same,peptide microarray binding signal,[3]; [7],0.0265 ± 0.0032
same,peptide microarray binding signal,[3]; [8],0.0193 ± 0.0017
same,peptide microarray binding signal,[4]; [7],0.0291 ± 0.0028
same,peptide microarray binding signal,[4]; [8],0.0206 ± 0.0014
ARRGGVKRISGLI [H4 38-50 A R R G G V K Rme2s I S G L I],peptide microarray binding signal,"[1]; peptide region: H4 38-50, peptide modifications: H4R45me2s, binder concentration: 50 nM",0.0042 ± 0.00012
same,peptide microarray binding signal,"[1]; peptide region: H4 38-50, peptide modifications: H4R45me2s, binder concentration: 500 nM",0.00971 ± 0.0016
same,peptide microarray binding signal,"[2]; peptide region: H4 38-50, peptide modifications: H4R45me2s, binder concentration: 10 nM",0.0212 ± 0.0027
same,peptide microarray binding signal,"[2]; peptide region: H4 38-50, peptide modifications: H4R45me2s, binder concentration: 100 nM",0.0349 ± 0.0095
same,peptide microarray binding signal,[3]; [9],0.00542 ± 0.0019
same,peptide microarray binding signal,[3]; [10],0.00702 ± 0.0012
same,peptide microarray binding signal,[4]; [9],0.00222 ± 0.0001
same,peptide microarray binding signal,[4]; [10],0.00173 ± 4.4e-05
ARRGGVKRISGLI [H4 38-50 A R R G G V K Rme2a I S G L I],peptide microarray binding signal,"[1]; peptide region: H4 38-50, peptide modifications: H4R45me2a, binder concentration: 50 nM",0.00589 ± 0.00093
same,peptide microarray binding signal,"[1]; peptide region: H4 38-50, peptide modifications: H4R45me2a, binder concentration: 500 nM",0.0275 ± 0.023
same,peptide microarray binding signal,"[2]; peptide region: H4 38-50, peptide modifications: H4R45me2a, binder concentration: 10 nM",0.0152 ± 0.0026
same,peptide microarray binding signal,"[2]; peptide region: H4 38-50, peptide modifications: H4R45me2a, binder concentration: 100 nM",0.024 ± 0.0022
same,peptide microarray binding signal,[3]; [11],0.00185 ± 3.4e-05
same,peptide microarray binding signal,[3]; [12],0.00468 ± 0.0014
same,peptide microarray binding signal,[4]; [11],0.00134 ± 0.00014
same,peptide microarray binding signal,[4]; [12],0.00144 ± 7.5e-05
ETRGVLKVFLENV [H4 53-65 E T R G V L K V F L E N V],peptide microarray binding signal,"[1]; peptide region: H4 53-65, binder concentration: 50 nM",0.00282 ± 3.2e-05
same,peptide microarray binding signal,"[1]; peptide region: H4 53-65, binder concentration: 500 nM",0.003334 ± 2.5e-05
same,peptide microarray binding signal,"[2]; peptide region: H4 53-65, binder concentration: 10 nM",0.00639 ± 0.00028
same,peptide microarray binding signal,"[2]; peptide region: H4 53-65, binder concentration: 100 nM",0.00461 ± 7.6e-05
same,peptide microarray binding signal,[3]; [13],0.00121 ± 3.5e-05
same,peptide microarray binding signal,[3]; [14],0.00188 ± 3.5e-05
same,peptide microarray binding signal,[4]; [13],0.00068 ± 1e-05
same,peptide microarray binding signal,[4]; [14],0.001211 ± 1.2e-05
ARRGGVKRISGLI [H4 38-50 A R R G G V Kme3 Rme2a I S G L I],peptide microarray binding signal,"[1]; peptide region: H4 38-50, peptide modifications: H4K44me3 H4R45me2a, binder concentration: 50 nM",0.00524 ± 0.00017
same,peptide microarray binding signal,"[1]; peptide region: H4 38-50, peptide modifications: H4K44me3 H4R45me2a, binder concentration: 500 nM",0.00852 ± 0.00069
same,peptide microarray binding signal,"[2]; peptide region: H4 38-50, peptide modifications: H4K44me3 H4R45me2a, binder concentration: 10 nM",0.0304 ± 0.0024
same,peptide microarray binding signal,"[2]; peptide region: H4 38-50, peptide modifications: H4K44me3 H4R45me2a, binder concentration: 100 nM",0.0612 ± 0.0075
same,peptide microarray binding signal,[3]; [15],0.0239 ± 0.0068
same,peptide microarray binding signal,[3]; [16],0.016 ± 0.00029
same,peptide microarray binding signal,[4]; [15],0.0197 ± 0.0016
same,peptide microarray binding signal,[4]; [16],0.009686 ± 5.3e-05
ETRGVLKVFLENV [H4 53-65 E T R G V L Kac V F L E N V],peptide microarray binding signal,"[1]; peptide region: H4 53-65, peptide modifications: H4K59ac, binder concentration: 50 nM",0.00241 ± 3.2e-05
same,peptide microarray binding signal,"[1]; peptide region: H4 53-65, peptide modifications: H4K59ac, binder concentration: 500 nM",0.00333 ± 0.00022
same,peptide microarray binding signal,"[2]; peptide region: H4 53-65, peptide modifications: H4K59ac, binder concentration: 10 nM",0.00997 ± 0.0024
same,peptide microarray binding signal,"[2]; peptide region: H4 53-65, peptide modifications: H4K59ac, binder concentration: 100 nM",0.00425 ± 0.00013
same,peptide microarray binding signal,[3]; [17],0.00104 ± 4.9e-05
same,peptide microarray binding signal,[3]; [18],0.00143 ± 4.8e-05
same,peptide microarray binding signal,[4]; [17],0.000529 ± 1.3e-05
same,peptide microarray binding signal,[4]; [18],0.00104 ± 2.1e-05
ETRGVLKVFLENV [H4 53-65 E T R G V L Kme2 V F L E N V],peptide microarray binding signal,"[1]; peptide region: H4 53-65, peptide modifications: H4K59me2, binder concentration: 50 nM",0.00674 ± 0.0001
same,peptide microarray binding signal,"[1]; peptide region: H4 53-65, peptide modifications: H4K59me2, binder concentration: 500 nM",0.00752 ± 0.00054
same,peptide microarray binding signal,"[2]; peptide region: H4 53-65, peptide modifications: H4K59me2, binder concentration: 10 nM",0.0113 ± 0.00022
same,peptide microarray binding signal,"[2]; peptide region: H4 53-65, peptide modifications: H4K59me2, binder concentration: 100 nM",0.00758 ± 0.0001
same,peptide microarray binding signal,[3]; [19],0.00177 ± 0.00011
same,peptide microarray binding signal,[3]; [20],0.00394 ± 0.0003
same,peptide microarray binding signal,[4]; [19],0.00122 ± 2.8e-05
same,peptide microarray binding signal,[4]; [20],0.003113 ± 2.6e-05
ARRGGVKRISGLI [H4 38-50 A R R G G V K Rme I S G L I],peptide microarray binding signal,"[1]; peptide region: H4 38-50, peptide modifications: H4R45me1, binder concentration: 50 nM",0.00486 ± 6.2e-05
same,peptide microarray binding signal,"[1]; peptide region: H4 38-50, peptide modifications: H4R45me1, binder concentration: 500 nM",0.0107 ± 0.00046
same,peptide microarray binding signal,"[2]; peptide region: H4 38-50, peptide modifications: H4R45me1, binder concentration: 10 nM",0.01247 ± 0.00012
same,peptide microarray binding signal,"[2]; peptide region: H4 38-50, peptide modifications: H4R45me1, binder concentration: 100 nM",0.0215 ± 0.0011
same,peptide microarray binding signal,[3]; [21],0.00306 ± 5.9e-05
same,peptide microarray binding signal,[3]; [22],0.00508 ± 7.3e-05
same,peptide microarray binding signal,[4]; [21],0.0021 ± 4.5e-05
same,peptide microarray binding signal,[4]; [22],0.0019 ± 3.6e-05
ARRGGVKRISGLI [H4 38-50 A R R G G V K Rcit I S G L I],peptide microarray binding signal,"[1]; peptide region: H4 38-50, peptide modifications: H4R45cit, binder concentration: 50 nM",0.00395 ± 6.8e-05
same,peptide microarray binding signal,"[1]; peptide region: H4 38-50, peptide modifications: H4R45cit, binder concentration: 500 nM",0.00619 ± 7.4e-05
same,peptide microarray binding signal,"[2]; peptide region: H4 38-50, peptide modifications: H4R45cit, binder concentration: 10 nM",0.00561 ± 4.7e-05
same,peptide microarray binding signal,"[2]; peptide region: H4 38-50, peptide modifications: H4R45cit, binder concentration: 100 nM",0.0163 ± 0.003
same,peptide microarray binding signal,[3]; [23],0.012 ± 0.0055
same,peptide microarray binding signal,[3]; [24],0.00976 ± 0.00034
same,peptide microarray binding signal,[4]; [23],0.00521 ± 0.00036
same,peptide microarray binding signal,[4]; [24],0.00271 ± 7.1e-05
